The target of this assay is T1, ETS1 (UniProt P14921).
T1 sequence: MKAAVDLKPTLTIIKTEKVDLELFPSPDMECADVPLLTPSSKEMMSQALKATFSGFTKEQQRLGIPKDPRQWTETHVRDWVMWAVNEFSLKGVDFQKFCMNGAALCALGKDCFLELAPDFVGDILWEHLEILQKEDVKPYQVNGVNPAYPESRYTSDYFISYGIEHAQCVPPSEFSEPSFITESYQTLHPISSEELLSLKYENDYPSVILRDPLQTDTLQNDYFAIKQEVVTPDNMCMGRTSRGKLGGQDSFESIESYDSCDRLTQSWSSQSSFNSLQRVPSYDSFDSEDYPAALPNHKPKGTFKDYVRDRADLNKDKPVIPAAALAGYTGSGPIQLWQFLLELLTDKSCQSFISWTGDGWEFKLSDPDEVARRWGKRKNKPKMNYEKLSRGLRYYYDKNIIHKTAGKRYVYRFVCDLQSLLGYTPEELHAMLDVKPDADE
In words: ETS1 binding intensity (PBM fluorescence), ETS1 alone (arbitrary fluorescence units); higher = stronger binding. The note with it: ETS1 concentration 1 nM; RUNX1 concentration 0 nM. As for the experimental part: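 Cooperative genomic-context PBM: 36-bp genomic probes with neighbouring ETS1 and RUNX1 sites, double-stranded on Agilent 4x180k arrays. Full-length recombinant human ETS1 (1 nM) was incubated alone or with RUNX1 (25 nM) and detected with anti-ETS1 antibody plus Alexa488 secondary. Value is the median fluorescence intensity over 4 replicate spots; the ETS1+RUNX1 data were normalised to the ETS1-only data using probes without RUNX1 sites. The 36-bp variable region sits on the array probe with constant linker/primer flanks that are not printed.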
TCGCCCGCCGCTTCCTGTCGCGGCGCCGCAGAGGCC showed an ETS1 binding intensity of 1740.

For the sequence AGGGCATAAACAGGATGTGGTGTTGGATGAAACCTT, the ETS1 binding intensity was 5290.

In the case of GGCAACCTGAGCTTCCGTGTAAAACCACAGTGTGAC, the ETS1 binding intensity was 372.

Take CCCTCAGCGGAAGTGGAAGCTGTGGTTTCCAAAGGC: the ETS1 binding intensity is 4750.

TGGGGGATGGCAGCAGGATGTGGTTATCTCAGAAAG gave an ETS1 binding intensity of 3330.

Sequence TTGGTCAGGATGTGGCTGAAGAAGCCACAAGAAAAA had an ETS1 binding intensity of 796.

As to GACTTGGGGGAAGTGGCTTGGTTTGCGTGGTTTCTC, the ETS1 binding intensity was found to be 433.

Sequence TGGCTTATCCTAACAGGAAGTGGTTTATCTGATCCT gave an ETS1 binding intensity of 16100.

Sequence AGTTTCTCCAGGAAGCGCTGAGGTTTTCTCAGAAGT showed an ETS1 binding intensity of 763.

CCAAGTGTAAAACGGAAGCTCAACCACGAATCTTAC yielded an ETS1 binding intensity of 1510.

Sequence GAGCACAGGAAAAGCTGGTGCCAACCACAAGTGCTT had an ETS1 binding intensity of 368.

For ACCAAACGTCACATCCGCGGTGCTGCTGTAATCCCA, the ETS1 binding intensity amounted to 470.

Regarding CTACATGTTTCACAGGAAGGTGGTCACCAGGAGGCA, the ETS1 binding intensity is 782.

GATCTGCTTGGCTTCCTGTGGTCGCTGACTCACAGT yielded an ETS1 binding intensity of 905.

Turning to CTCCTGAGGAAGTAGTTACAGACACCACAGCGGAGG, the ETS1 binding intensity amounted to 511.

Take AAGGCGGAGGAAGGGAAAATTGTGGTTGGGCAGAGG: the ETS1 binding intensity was 511.

The sequence GAGACTTTCGCTTCCGGCTGCCGCAGGCGCTTCGCT had an ETS1 binding intensity of 1830.

In the case of GCTGTCCGTTTCCGAGATGTTAATGCGGGATCTTGC, the ETS1 binding intensity came out at 473.

For GGCTGCGACTTCCGGACTGCTCCTGGCCGCAGGGGG, the ETS1 binding intensity was 2070.

TTACGACACTTCCGGCGACGCCCCGCAGCCTTCACC: the ETS1 binding intensity came out at 2890.

For GGACTCTGGCAGGAAGCTGTTTGTGGTTGTCACACC, the ETS1 binding intensity was 3140.

The sequence GGTTCGCGGCTTCCGGGACATTTGTACCGCAGGGGG displayed an ETS1 binding intensity of 960.

As for AGGTTAATACCCGGAACTACCACAACCGTCTTCCCT, the ETS1 binding intensity amounted to 772.

Sequence TCCCCCACTTCCTGGCAGCAGCAGTGTGGTGAGGAG showed an ETS1 binding intensity of 845.

Sequence TGGAGTGGAGGAAGTGGTGTTACCACAGCTCAGAGG gave an ETS1 binding intensity of 1050.

CTAAACCGGAAGCCGCCCCTCTGACCGCTCTAAAAC returned an ETS1 binding intensity of 5350.

Turning to GACTCTTCCGGCCCAGAGCTTTCGGAGTGCGGTTGC, the ETS1 binding intensity is 399.

Consider TGAGCACTGAGCACTTCCTGTGGCTTCTGAAGCTCC, for which the ETS1 binding intensity amounted to 1860.

On to CGAGTCAGGAAATCACAGCTCTGCGGGTGGGCTCCT, for which the ETS1 binding intensity was found to be 458.

GCTGCTGTAGTCGCTTCCTGCGGCCAGCCCGGGTTC had an ETS1 binding intensity of 526.

GCCCAGTTCTCGCATCCGGTCTGCGGCGCGCTCGGG had an ETS1 binding intensity of 4380.

TGGGGAGCAGGAAGCTGGGGGCGGTTGTGGAGGGAC returned an ETS1 binding intensity of 1130.

GAAACCTCACTCTGAGGATGTGGGTTCTGCCTTCTT registered an ETS1 binding intensity of 522.

Consider TGAGCTCAGGCCGGAAGCGGTGGATGATGGCACACA, for which the ETS1 binding intensity stood at 9910.

Regarding GAAGCGCTGGGCGGAAGTGGCTGTGGCTTTGCCCTT, the ETS1 binding intensity came out at 9200.

Consider GGCTGTGCTTCAGGATGTGGTAATGCTTGGGAGGCG, for which the ETS1 binding intensity was determined as 990.

For the sequence TAGCATGTGAGCTTCCTGTGGGTTTGTGCAGCCCCA, the ETS1 binding intensity was determined as 616.

The sequence CACCTCAGCTTCCTGTGTAGCTGGGACCACAGGCAT registered an ETS1 binding intensity of 687.

As for CCAGGCGGAAGCGGCCGGGAGTAGCGCTGCGGTTGG, the ETS1 binding intensity was found to be 631.

In turn, GGAGCGACGGAAGCACCTGAAGCGGTCTTTCCCCGA had an ETS1 binding intensity of 514.

(Values after the supplement of paper PMC10681739.)
